# Only some compounds are listed: those with a hit (about 2.9% of all), similar ones and a draw of the others.
# Nrf2 ARE act – qHTS of Nrf2 Activators; hit rate 0.31% among 410,000; Potency, µM (titrated, usually from 46.1 µM), inactives show at the top dose activation, usual class: activators; AID 624171, 2012; AREc32 ARE-luciferase reporter (MCF7-derived line), luminescence, 24 h; further: % of control where 0% means no effect; nearly all actives have a fitted effect of over 65% in size
#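 AREc32 cells carrying an ARE-driven firefly luciferase, 1000 cells/well in OPTI-MEM with 5% FBS, dosed after overnight attachment and incubated 24 hr at 37 deg C. Steady-Glo luminescence read after 30 min at RT.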
# Nrf2 block – Nrf2 qHTS screen for inhibitors. A549 ARE-Fluc reporter, luciferase luminescence, 18-24 h. Potency, µM (highest dose often 46 µM), for the others: top-dose activity change, negative = inhibition, most hits filed as inhibitors. AID 504444, 2011. hit rate 2.1% among 360,000; further: on the % scale 0 is the no-effect control and ±100 the full control effect; nearly all actives have a fitted effect of over 60% in size
#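 Nrf2 function is reported as luminescence of an ARE-controlled luciferase in A549 cells. Compounds were tested at several concentrations, and a CellTiter-Fluor read on the same wells flagged cytotoxicity.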
# S2 tox – Viability Counterscreen for Primary qHTS for Inhibitors of ATXN expression; Potency, µM (highest dose often 56.7 µM), hits mostly cytotoxic; S2 cells (HEK-293 line with an ATXN2-luciferase reporter) viability, CellTiter-Fluor protease fluorescence, 24 h; hit rate 0.49% among 400,000; further: nearly all actives have a fitted effect of over 40% in size
# A549 tox – Nrf2 qHTS screen for inhibitors: counterscreen for cytotoxicity; A549 ARE-Fluc cells, CellTiter-Fluor viability, 18-24 h; hit rate 0.16% among 390,000; Potency, µM (series often up to 46 µM), without a hit: at the highest dose activity change, negative = cytotoxicity, usual class: inhibitors; further: on the % scale 0 is the no-effect control and ±100 the full control effect
#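 A549 ARE-Fluc cells in 5% FBS OPTI-MEM, 5000 cells/well, rested 2 h then exposed to compounds in concentration-response for 18-24 h at 37 °C. Viability by CellTiter-Fluor fluorescence (Ex 405/Em 525) after 30 min; luciferase luminescence (BugLite, 15 min, RT) read afterwards.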
# ATXN2 expr inh – Primary qHTS for Inhibitors of ATXN expression; hit rate 0.72% among 360,000; AID 1745845, 2022; HEK-293 ATXN2-luciferase reporter, luminescence, 24 h; Potency, µM (doses to about 57 µM), for inactives: at the highest dose activity change, negative = inhibition, most hits filed as inhibitors; further: on the % scale 0 is the no-effect control and ±100 the full control effect; nearly all actives have a fitted effect of over 55% in size
#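 qHTS (up to 57 uM final) was run with 24 h compound exposure of reporter cells at 37 °C. Each well was multiplexed: SteadyGlo luminescence measured ATXN2-luciferase expression after a fluorogenic Gly-Phe-AFC viability readout (25 uM final).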
# * = called active by the depositor; i = inactive; ? = inconclusive; / = no result shown; ! = not active in a repeat; [ ] = another dose, or the depositor's remark. The call rests on the fitted dose curve; in most records, active means well fitted curve in the direction sought with a large enough effect; inconclusive means small, poorly fitted or top-dose-only effect, or another doubt; inactive means no such curve, though single readings can be large; an effect the other way counts as inactive or inconclusive. Potency means the concentration at half of the fitted maximal effect.
SMILES,Nrf2 ARE act,Nrf2 block,S2 tox,A549 tox,ATXN2 expr inh
CC(=O)N1c2ccc(S(=O)(=O)NCC3CCC(C(=O)Nc4ccc(C)cc4)CC3)cc2CC1C (stereo unspecified),-1.0%,?,/,-13.8%,/
Cc1ccc(OCCSc2nc3ccccc3n2CC(=O)N2CCOCC2)cc1,3.2%,18.4µM*,i,-0.4%,6.8%
CCN1CCN(C(c2ccc(Cl)cc2)c2c(O)cc(C)n(CCOC)c2=O)CC1 (stereo unspecified),-0.7%,/,/,-4.2%,/
CCOC(=O)c1ccc(NC(=O)C2CCN(C(=O)c3ccc(OC)c(OC)c3)CC2)cc1,6.7%,23.1µM*,i,-11.7%,-11.7%
COc1ccccc1N1CCN(S(=O)(=O)c2c(C)nc3sccn3c2=O)CC1,-0.1%,12.6%,/,-3.5%,/
CC[N+](CC)(CC#Cc1ccccc1)CC#Cc1ccccc1,0.3%,14.6µM*,i,1.3%,-35.1%
CCc1ccc(NC(=O)C2=CC(c3cccs3)=NS(=O)(=O)N2C)cc1,-0.7%,16.4µM*!,i,-16.3%,-2.2%
Cc1ccc(CN2CCN(C3CCN(C(=O)OC(C)(C)C)CC3)C(=O)C2=O)cc1,-0.2%,/,i,15.9%,-0.8%
COc1ccc(C(=O)NCCn2cc(SCC(=O)Nc3ccc(C)cc3)c3ccccc32)cc1,-0.8%,/,?,-26.5%,?
CCCCCCCCCC[N+](C)(C)CC/C=C1/c2ccccc2Sc2ccc(Cl)cc21,-3.5%,?,7.94µM*,-6.1%,/
Cc1ccc(-c2nn[nH]n2)o1,-0.8%,1.7%,i,-1.5%,3.9%
O=C(CCc1ccccc1)NC(=S)Nc1cc(C(F)(F)F)ccc1N1CCOCC1,4.4%,?,i,-19.2%,-37.4%
CC(C)(C)SCCNC(=O)/C=C/c1ccc([N+](=O)[O-])cc1,2.9%,5.8%,i,-2.7%,23.6%
O=S1(=O)Nc2c(ccc3cccnc23)-c2ccccc21,7.08µM*,?,?,?,3.55µM*
CCCCCCCCCCC[N+](C)(C)CC/C=C1/c2ccccc2Sc2ccc(Cl)cc21,-3.3%,-12.0%,11.2µM*,-5.1%,/
c1ccc(-c2noc(-c3cccnc3)n2)cc1,3.16µM*,?,i,0.0%,30.3%
CCOc1ccc(C(=O)c2cn(CC(=O)Nc3cc(OC)ccc3OC)c3cc(OC)c(OC)cc3c2=O)cc1,-1.2%,-3.0%,?,0.2%,-18.4%
O=C(CN1C(=O)/C(=C\c2cccc(Cl)c2)Sc2ccccc21)NCCCN1CCOCC1,6.7%,-0.8%,?,-1.6%,/
O=C(CCN1C(=O)/C(=C\c2ccccc2F)SC1=S)N1CCCCC1,5.7%,7.8%,20µM*,-4.7%,?
Cc1cc(O)c(C(=O)/C=C/c2ccc(Cl)cc2)c(=O)o1,?,1.0%,/,-0.1%,-10.3%
COCCNc1nc(NCc2ccc(NC(C)=O)cc2)c2sc(-c3ccccc3)cc2n1,?,/,/,/,22.4µM*
COCCNC(=O)C(c1cccs1)N(C(=O)Cn1nnc2ccccc21)c1ccccc1 (stereo unspecified),-0.6%,11.4%,i,11.1%,6.1%
Cc1[nH]n(-c2ccc(Br)cc2)c(=O)c1/C=N/NC(=O)c1ccccc1,2.9%,?,i,?,/
CN(C)C1CCN(Cc2cc(COCc3ccccc3)c3cccnc3c2O)C1 (stereo unspecified),4.3%,20.6µM*,?,-12.4%,?
COc1ccc2nc(C)cc(SCC(=O)N/N=C/c3cccc4ccccc34)c2c1,0.1%,16.4µM*,/,23.1µM*,?
SMILES,Nrf2 ARE act,Nrf2 block,S2 tox,A549 tox,ATXN2 expr inh
O=C(CSc1nnc(CNC(=O)c2ccccc2)o1)NCc1ccccc1,-1.1%,11.6%,i,2.2%,6.1%
CC(C)S(=O)(=O)c1oc(-c2cccs2)nc1S(=O)(=O)c1ccc(F)cc1,-6.4%,18.4µM*,/,?,/
O=C(Nc1ccc(C(=O)NC2CCCCC2)cc1)c1cncc(Br)c1,0.1%,-16.9%,?,0.2%,-2.5%[11.3 µM]
N=c1oc2cc(O)ccc2cc1C(=O)Nc1ccc(Br)cc1,3.8%,20.6µM*,/,2.9%,-23.6%
Cc1nnc2c(Nc3cccc(O)c3)nc3ccccc3n12,3.16µM*,3.2%,i,2.3%,21.2%
O=C(COC(=O)c1ccc[nH]c1=O)NC1CCCc2ccccc21 (stereo unspecified),0.2%,-7.8%,i,-18.3%,2.0%
O=C(Nc1ncccc1O)c1ccc(NS(=O)(=O)c2ccc3[nH]c(=O)[nH]c3c2)cc1,?,16.5%,i,7.8%,-0.4%
CCN(CC)S(=O)(=O)c1ccc(NC(=O)Nc2cccc(C(F)(F)F)c2)cc1,2.4%,20.6µM*,?,?,20µM*
Nc1nc(-c2ccccn2)nc(N)c1Cc1ccccc1F,0.5%,?,i,-8.4%,?
Cc1cc(=O)c2cc(C(=O)Nc3ccccc3C)ccc2[nH]1,-0.1%,20.6µM*,i,6.5%,-31.2%
Cc1nc(-c2cccc(NC(=O)c3ccc(-n4cccn4)cc3)c2)cs1,0.7%,14.6µM*,i,-6.8%,-6.7%
Cc1ccccc1NC(=O)Nc1nnc(N(C)Cc2ccccc2)s1,0.5%,14.3%,/,11.9%,/
COc1ccc(CNS(=O)(=O)c2ccc(-n3cnnn3)c(C)c2)cc1,-0.5%,-18.1%,i,-1.1%,8.9%
O=C(CSc1nc2ccccc2c(=O)n1-c1ccccc1)Nc1ccc2c(c1)CCC2,0.8%,/,i,/,-7.2%
Cc1nc(-c2ccc(NC(=O)c3ccco3)cc2)cs1,-2.6%,7.31µM*,i,3.1%,3.98µM*
O=C(COc1cccc(NC(=O)c2cccc([N+](=O)[O-])c2)c1)c1ccc(F)cc1,0.5%,?,?,-9.6%,?
S=C(NCc1ccco1)N1CCN(c2cccc(Cl)c2)CC1,2.3%,14.6µM*,i,6.8%,-20.8%
CNC(=O)c1nn(C)c2c1C(C)(C)Cc1cnc(Nc3ccc(N4CCN(C)CC4)cc3)nc1-2,/,/,/,/,1.72µM*
CCOC(=O)c1cc(OC(C)=O)c2ccc(OC)c(OC)c2c1,9.6%,/,i,/,/
O=C(CCc1nc2ccccc2c(=O)[nH]1)N1CCN(c2ccc(F)cc2)CC1,1.4%,16.4µM*,i,-0.2%,-6.5%
Cc1ccc(N=C2NC(=O)/C(=C/C=C/c3ccco3)S2)cc1,2.51µM*,28.4%,?,?,27.0%
Cc1ccc(C)c(Nc2nc3c(S(=O)(=O)c4ccc(C(C)C)cc4)nnn3c3ccsc23)c1,-0.3%,16.4µM*,/,?,/
COc1cc(OC)c2ccc(=O)oc2c1C(CC(=O)N1CCCC1)c1ccc2c(c1)OCO2 (stereo unspecified),3.7%,2.5%,?,-19.1%,-4.4%
CNc1snc(C)c1C(=O)OCC(=O)c1ccc(OC)c(F)c1,5.4%,11.4%,i,-4.4%,-27.3%
